Results on 99 compounds are retold here after ChEMBL document CHEMBL3988442, “University of Dundee, Small-Polar-MMV Screening Library” (2021).

Molecules are shown by their SMILES. In all, about 48,000 compounds went through this assay and about 13,000 (27%) showed an effect of 50% or more. This is one part of the list.

This experiment concerns Wolbachia pipientis. Kind of experiment: Anti-Wolbachia Cell-Based Screen. The experiment is classed as functional. As to conditions: 5 µM. Details: scale not given: in the data most compounds retested in dose-response had high values.
With `C/C=C(\C)CN1C[C@@H](NC(=O)c2ccc(O)c(Cl)c2)C[C@H]1C(=O)NCC`, the “Percent Effect” value is listed as -9.176%. Under `Cc1ccc(C(=O)N2CCO[C@H]3[C@H](OCc4ccccn4)CC[C@@H]32)o1.O=C(O)C(F)(F)F` stands -0.009897%; under `COc1ccccc1C(C)CC(=O)N1CCCS1(=O)=O` (centres undefined), -3.86%.

Take `O=C(CCc1cccs1)N1CCCCC1Cn1cccn1` (centres undefined): the “Percent Effect” value is 8.16%. Take `CCOCC(O)CNc1cncc(Br)c1` (centres undefined): the “Percent Effect” value is -4.889%. In the case of `COc1cccc(S(=O)(=O)CCN2CCN(CCO)CC2)c1`, the “Percent Effect” value is 9.306%.

With `Cc1n[nH]c(C)c1-c1cc(-c2cccc(O)c2)nc(N)c1C#N`, the “Percent Effect” value was determined as 88.86%.

Take `CC(C)N1CCCC2(CCN(C(=O)CCCn3ccnc3)C2)C1=O` (centres undefined): the “Percent Effect” value is -2.08%.

Consider `COc1ccc(OC)c(-c2nc(CN(C)Cc3nncn3C)c(C)o2)c1`, for which the “Percent Effect” value amounted to 0.1711%. On to `CS(=O)(=O)N1CCC(NC(=O)COc2cccc(Cl)c2)CC1`, for which the “Percent Effect” value came to 141.5%. For the compound `COc1ccc(CCN2CC(c3nc(CSC)no3)CCC2=O)cc1` (centres undefined), the “Percent Effect” value is on record as -1.637%. As for `Cc1noc2nc(C3CCN(CC4=CCCOC4)CC3)cc(C(F)F)c12.Cl`, the “Percent Effect” value was -4.292%. As to `O=C(C1CC=CC1)N1CC[C@H]2[C@@H]1CCC(=O)N2c1ccccc1`, the “Percent Effect” value was -0.4954%. The same measure for `NC(=O)CC1CCN(C(=O)NCC2(c3ccccc3F)CC2)CC1`: 3.443%; for `Cc1nc(C)n(CCCNc2ncnc(C)c2C)n1`: -4.271%.

Consider `CCCc1nnsc1C(=O)N1CCN(CC(O)C2CC2)CC1.Cl` (centres undefined), for which the “Percent Effect” value worked out at -6.099%. With `CCc1noc(-c2cccc(OCC(=O)NC(C)C)c2)n1`, the “Percent Effect” value stood at 95.64%. For the compound `O=C(O)C1(Cc2cccc(-c3ccc(F)c(F)c3)c2)CCOCC1`, the “Percent Effect” value is -9.122%. Turning to `CSCc1noc(CN(C)C(C)c2nc(C)sc2C)n1` (centres undefined), the “Percent Effect” value is listed as -2.011%. For `Cc1nn(Cc2ccc(F)cc2)c2[nH]nc(N)c12`, the “Percent Effect” value was 12.93%. For the compound `Cc1[nH]c(=O)sc1S(=O)(=O)N1CCCC1C(=O)NC1CC1` (centres undefined), the “Percent Effect” value amounted to 0.9374%. Regarding `c1nc(CSc2nnc(C3CC3)s2)cs1`, the “Percent Effect” value is recorded as -11.09%.

With `CC(C)C(Sc1nnc(C2CC2)n1C1CC1)C(=O)NCc1cccnc1` (centres undefined), the “Percent Effect” value is 2.12%. For the compound `O=C(c1ccco1)N1CCC2(CC1)C(=O)Nc1ccccc12`, the “Percent Effect” value is given as -7.592%. For the compound `CC(=O)Nc1ccc(Cl)c(C(=O)N(C)C(C)c2ccon2)c1` (centres undefined), the “Percent Effect” value is recorded as 2.031%.

With `CN(C)CCOCC1CN(C(=O)c2ccnnc2)Cc2ccnn2C1.O=C(O)C(F)(F)F.O=C(O)C(F)(F)F` (centres undefined), the “Percent Effect” value is reported as 5.316%. In the case of `COc1c(C2CCCN2C(=O)c2ccc3cc[nH]c3c2)c(C)nn1C` (centres undefined), the “Percent Effect” value was -0.02537%. Take `CCn1cnnc1CNC(=O)N(C)Cc1ccc(Cl)cc1Cl`: the “Percent Effect” value was -3.326%.

For `CCc1nnc(CN2CCCC(c3cc(C(F)(F)F)[nH]n3)C2)o1` (centres undefined), the “Percent Effect” value is given as -1.93%. In the case of `Cc1ccc(-c2nc(CN3CCN(CCO)CC3)co2)cc1`, the “Percent Effect” value is listed as 88.55%. `CN(C)CCOCc1nnc2n1CCN(Cc1ccco1)C2.O=C(O)C(F)(F)F.O=C(O)C(F)(F)F`: the “Percent Effect” value is listed as -14.14%. Under `CCOc1ccccc1CC(=O)N1C[C@H](C2CC2)[C@@H](N)C1` stands 104.9%; under `Cc1ccc([C@]2(O)CC[C@H]3CN(Cc4ccc(Cl)cc4Cl)C[C@H]32)nc1`, 121.2%; under `COc1nc2c(cc1C(=O)N1C[C@H](N)C[C@H]1C(=O)NC(C)C)CCC2`, -26.43%. Regarding `CNC(=O)CCNC(=O)CCc1c(C)nc2cc(O)nn2c1C`, the “Percent Effect” value is recorded as 99.53%. For `NC(=O)c1cnc(NC2CCN(c3ccccn3)CC2)c(Cl)c1`, the “Percent Effect” value is on record as -2.297%. The same measure for `N#Cc1ccccc1CN(CC(N)=O)C1CCCC1`: -5.252%. Under `Cn1cc(C(=O)NC2CCN(C(=O)NCCSC(F)(F)F)CC2)cn1` stands 19.88%; under `Cc1ccc(-n2nc3n(c2=O)CCN(C(=O)c2ccc(Cl)cc2)C3)cc1`, 122%. Regarding `Oc1ccccc1CN1CCC(n2cc(-c3ccc(F)cc3)nn2)CC1`, the “Percent Effect” value was -4.662%. The same measure for `CN(C)CCOC1CC2(CCN(c3cnccn3)CC2)c2ccccc21.O=C(O)C(F)(F)F` (centres undefined): -0.2574%; for `COc1ccc(CNCC2CNc3ccnn3C2)cn1` (centres undefined): 96.76%. As to `CN1CC(C(=O)NCc2ccc(OCc3cccnc3)cc2)CC1=O` (centres undefined), the “Percent Effect” value is reported as -2.56%. In the case of `NC(=O)Nc1cc(F)ccc1SCC(F)F`, the “Percent Effect” value is listed as -8.756%. Under `CC(=O)N1CCC(c2nc3ccc(NC4CCC4)cn3n2)CC1.O=C(O)C(F)(F)F` stands 124.1%; under `Cc1noc(C)c1Cc1nc(C2CC2)no1`, -12.44%; under `Cc1noc([C@H]2C[C@H]3CN(C(=O)C4CCOCC4)CC[C@@H]3O2)n1`, -6.774%. Under `Cc1cc(N(C)C)nc(C2(C)CCCNC2)n1` (centres undefined) stands 102.5%; under `Cn1nc(C2CCCN(Cc3ccsc3)C2)c2nccnc21` (centres undefined), -5.788%; under `CCC(C)C(=O)NCc1cccc(N2CCCCC2=O)c1` (centres undefined), -5.78%.

Take `CN(C)Cc1cnc2n1CCN(C(=O)NC1CCCC1)CC2.O=C(O)C(F)(F)F`: the “Percent Effect” value is listed as -15.13%.

As for `Cc1cc(CN2CCc3nn(C)c(=O)cc3C2)on1`, the “Percent Effect” value was 13.66%. Consider `CNC(=O)C1(c2cnccn2)CCCN1C(=O)c1ccccc1C` (centres undefined), for which the “Percent Effect” value came out at 116.1%. Consider `COC(=O)c1cccc(CN(C)C(C)c2ccccn2)c1` (centres undefined), for which the “Percent Effect” value stood at 109%.

`Cc1ccccc1OC1CCN(C(=O)c2c[nH]c(=O)[nH]c2=O)CC1`: the “Percent Effect” value stood at 25.29%. As to `CCOc1cc(CNC(=O)C(C#N)c2nc(C)cs2)ccc1OC(F)F` (centres undefined), the “Percent Effect” value is on record as -3.55%. As for `Cc1ccc(NC(=O)[C@H]2C[C@H](C(=O)O)CN(CC3CC3)C2)cn1`, the “Percent Effect” value came out at 109.3%. As for `NCc1cnn(-c2ccccc2C(=O)NCCCn2ccnc2)c1`, the “Percent Effect” value is recorded as -6.38%. As for `COc1ccc(F)cc1CN1CCCn2nc(CNS(C)(=O)=O)cc2C1`, the “Percent Effect” value is given as 6.854%. Turning to `CCOC(=O)C1CCCN(Cc2c[nH]nc2-c2cc3ccccc3o2)C1` (centres undefined), the “Percent Effect” value was -24.88%.

As to `Nc1cc2c(nn1)CCN(C(=O)c1csc(-c3ccco3)n1)C2`, the “Percent Effect” value was found to be -0.9791%.

As for `Cc1ncc(-c2ccnc(N3CCCCC3)n2)c(=O)[nH]1`, the “Percent Effect” value is 2.763%. On to `CC(C)(C)OC(=O)NCC1CCN(C(=O)c2ccc(F)cc2F)C1` (centres undefined), for which the “Percent Effect” value is reported as 18.58%. As for `O=C(Cc1ccc(F)c(F)c1)NC1COc2ccccc2C1=O` (centres undefined), the “Percent Effect” value is given as -17.04%. `CCc1cnc(CN2CCC(O)(c3cc(OC)cc(OC)c3)CC2)o1`: the “Percent Effect” value was found to be -1.491%.

For `Cc1c(C(=O)N2CCC2(C)C)nnn1-c1cccc2cnccc12`, the “Percent Effect” value came out at 16.96%. Consider `Cc1cccc(C)c1NC(=O)c1cccc(N(C)S(C)(=O)=O)c1C`, for which the “Percent Effect” value is 108.1%.

In the case of `CCc1cccc(OCC(=O)N2CCCC(n3cncn3)C2)c1` (centres undefined), the “Percent Effect” value is recorded as 9.617%. As for `CNc1ncccc1C(=O)N1CCCC2(CCN(C)CC2)CC1`, the “Percent Effect” value was -1.008%. For the compound `O=C(c1ccccc1)N1C[C@@H]2CC[C@H](C1)N(Cc1cc(F)ccc1Cl)C2`, the “Percent Effect” value is recorded as -19.41%. Turning to `Cc1cc(NC(=O)CN2C(=O)CC(C)(C)c3ccccc32)no1`, the “Percent Effect” value is recorded as 116.9%.

For `Cn1c(C(=O)N2CCC(C3OCCO3)CC2)c(Cl)c2ccccc21`, the “Percent Effect” value worked out at 4.597%. With `CC(=O)c1cc(CN2C[C@@H](NS(=O)(=O)N(C)C)[C@H](C(C)C)C2)cs1`, the “Percent Effect” value amounted to -2.035%. For the compound `Cn1cnnc1CNC(=O)C1CCCN(Cc2ccccc2)C1` (centres undefined), the “Percent Effect” value was determined as -10.08%. The same measure for `COCC(=O)N[C@H](C)c1onc(-c2ccccc2)c1C(=O)O`: -4.041%. Take `O=C(NC1CC1)C1(Cc2cc(-c3ccc(F)cc3F)no2)CCOCC1`: the “Percent Effect” value stood at 116.7%. As to `CC(C)C(=O)N1CCCC([C@@H]2C[C@H](C(F)F)n3ncnc3N2)C1` (some centres undefined), the “Percent Effect” value is 140.3%. As for `CN(Cc1noc2c1CCCC2)C(=O)C1Cc2ccccc2CN1C` (centres undefined), the “Percent Effect” value is 9.151%. Consider `Cc1nc2cc(C(=O)N3CCCC(n4ccnc4)C3)ccc2n1C` (centres undefined), for which the “Percent Effect” value turned out to be 116.9%. For `Cc1ccnc(OC[C@]23COC[C@H]2CN(C(=O)Cc2ccsc2)C3)n1`, the “Percent Effect” value is recorded as 106.6%.

With `CC(C)c1ccc(CN2CCN(C(=O)c3cc(C4CC4)[nH]n3)CC2)cc1`, the “Percent Effect” value stood at 100.6%. On to `COc1ccc2c(c1)C(NCCc1ccccn1)CCCO2` (centres undefined), for which the “Percent Effect” value is listed as 1.37%.

In the case of `COc1ccccc1C1(CNc2nnc(C)c(C)c2C#N)CCCC1`, the “Percent Effect” value is recorded as -5.07%.

`Cc1csc(N2CCCN(C(=O)c3c(C)oc(C)c3C)CC2)n1`: the “Percent Effect” value was 12.08%. In the case of `COc1cc(NC(=O)NC2CC2)ccc1N1CCOC1=O`, the “Percent Effect” value is -6.648%. In the case of `CCOC(=O)[C@@H]1CN2CCNC[C@@H]2[C@H]1c1ccccc1`, the “Percent Effect” value stood at 110.8%. Under `CCNc1cc2c(nn1)CCN(C(=O)c1cc3ccccc3[nH]c1=O)C2` stands -5.583%; under `O=C(O)c1ccccc1C1CCN(C2CCN(c3ccccc3)CC2)C1` (centres undefined), 1.292%; under `Cc1ccc(Cl)cc1NC(=O)Cn1cc(C(=O)O)ccc1=O`, 11.02%. `CNc1nc(C2CCCN2C(C)=O)nc2c1CCN(CC1CC1)C2` (centres undefined): the “Percent Effect” value is -2.53%.

Turning to `CCC(O)CN1CCN(C(=O)c2cccc3[nH]ncc23)CC1` (centres undefined), the “Percent Effect” value is reported as 10.02%. On to `COc1cccc2c1OCC(CNC(=O)CCn1cnnn1)C2` (centres undefined), for which the “Percent Effect” value was -3.423%. The same measure for `CCOCCCNc1ncc(-c2onc(C)c2C)c(-c2ccco2)n1`: 100.1%; for `Cc1cc(CN2CCN(C(=O)c3sccc3C(C)C)CC2)no1`: -0.2452%; for `CC(C)(C)c1ncc2c(n1)CN(C(=O)c1ccc(C#N)nc1)C2`: -2.492%.

`CCCc1cc(C(=O)N2Cc3ccccc3C2)[nH]n1`: the “Percent Effect” value was 5.853%. Take `CN(Cc1nnc2ccccn12)C(=O)CCNC(=O)C(C)(C)C`: the “Percent Effect” value came out at 7.202%. `CN1CCN(C(=O)[C@H]2C[C@H]3[C@H](CCN3Cc3nccs3)O2)CC1`: the “Percent Effect” value amounted to 108.2%.

Regarding `CCn1cc(CNc2ccc(F)c(N3CCCS3(=O)=O)c2)cn1`, the “Percent Effect” value is on record as -13%.
